# Where a name gives a salt, the structure may show the parent alone. ± gives the standard deviation of the averaged measurements.
# Key:
# Assay in all cases: growth (OD600 after 10 h); higher = more growth (less inhibition)
# [1] = system: E. coli TESEC Alr+ wild-type control; conditions: compound 0.1 mM; raw OD600 reference: median of DMSO wells 0.241, cell-free background 0.041
# Procedure: (§1)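 TESEC Mtb Alr E. coli, or the Alr+ wild-type control, in 384-well plates with Prestwick library compounds at 0.1 mM and 1% DMSO, across arabinose induction levels of 1E3 to 1E7 nM. Growth is read as OD600 after 10 h at 37 °C in triplicate biological replicates.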
# E. coli TESEC Mtb Alr [2] = conditions: compound 0.1 mM
# Procedure: as §1
# E. coli TESEC Mtb Asd = conditions: compound 0.1 mM
# Procedure: (§2)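 TESEC E. coli strains in which the native enzyme is deleted and replaced by arabinose-inducible Mtb Asd, DapB, CysH or TrpD, each grown in its selective medium. Strains were screened against the Prestwick library at 0.1 mM and 1% DMSO in 384-well format at low and high arabinose induction. Growth is read as OD600 after 10 h in triplicate.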
# E. coli TESEC Mtb DapB = conditions: compound 0.1 mM
# Procedure: as §2
# E. coli TESEC Mtb Alr [3] = conditions: compound 0.1 mM; remark: listed apart in the source
# Procedure: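 TESEC Mtb Alr E. coli (ΔaraC ΔtolC ΔentC Δalr ΔdadX, arabinose-inducible Mtb Alr) or the Alr+ wild-type control strain, grown in defined M9-fructose medium without D-alanine in 96-well plates with Prestwick library compounds at 0.1 mM and 1% DMSO. Low Alr induction is 0.1 µM arabinose and high induction is 10 mM arabinose.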
# [4] = arabinose 1000 nM, raw OD600 reference: median of DMSO wells 0.294, cell-free background 0.041
# [5] = arabinose 10000 nM, raw OD600 reference: median of DMSO wells 0.264, cell-free background 0.041
# [6] = arabinose 100000 nM, raw OD600 reference: median of DMSO wells 0.201, cell-free background 0.041
# [7] = arabinose 1000000 nM, raw OD600 reference: median of DMSO wells 0.193, cell-free background 0.041
# [8] = arabinose 10000000 nM, raw OD600 reference: median of DMSO wells 0.146, cell-free background 0.041
# [9] = arabinose induction (level): High, raw OD600 reference: median of DMSO wells 0.331, cell-free background 0.041
# [10] = arabinose induction (level): Low, raw OD600 reference: median of DMSO wells 0.417, cell-free background 0.041
# [11] = arabinose induction (level): High, raw OD600 reference: median of DMSO wells […], cell-free background 0.041
# [12] = arabinose induction (level): Low, raw OD600 reference: median of DMSO wells 0.227, cell-free background 0.041
# [13] = arabinose 100 nM, raw OD600 reference: median of DMSO wells 0.413, cell-free background 0.052
# [14] = arabinose 10000000 nM, raw OD600 reference: median of DMSO wells […], cell-free background 0.052
compound,measurement,setting,value
NC(=O)C[S+]([O-])C(c1ccccc1)c1ccccc1 (configuration not stated) [Modafinil],growth,[1],0.246 ± 0.0057
same,growth,E. coli TESEC Mtb Alr [2]; [4],0.295 ± 0.0039
same,growth,E. coli TESEC Mtb Alr [2]; [5],0.255 ± 0.015
same,growth,E. coli TESEC Mtb Alr [2]; [6],0.246 ± 0.021
same,growth,E. coli TESEC Mtb Alr [2]; [7],0.192 ± 0.0097
same,growth,E. coli TESEC Mtb Alr [2]; [8],0.148 ± 0.0039
same,growth,E. coli TESEC Mtb Asd; [9],0.348 ± 0.097
same,growth,E. coli TESEC Mtb Asd; [10],0.434 ± 0.039
same,growth,E. coli TESEC Mtb DapB; [11],0.191 ± 0.013
same,growth,E. coli TESEC Mtb DapB; [12],0.199 ± 0.017
same,growth,E. coli TESEC Mtb Alr [3]; [13],0.406 ± 0.0054
same,growth,E. coli TESEC Mtb Alr [3]; [14],0.346 ± 0.021
CC(N)C(O)c1ccccc1 (configuration not stated) [Phenylpropanolamine hydrochloride],growth,[1],0.26 ± 0.0031
same,growth,E. coli TESEC Mtb Alr [2]; [4],0.298 ± 0.0047
same,growth,E. coli TESEC Mtb Alr [2]; [5],0.254 ± 0.0066
same,growth,E. coli TESEC Mtb Alr [2]; [6],0.229 ± 0.045
same,growth,E. coli TESEC Mtb Alr [2]; [7],0.19 ± 0.011
same,growth,E. coli TESEC Mtb Alr [2]; [8],0.148 ± 0.0054
same,growth,E. coli TESEC Mtb Asd; [9],0.399 ± 0.022
same,growth,E. coli TESEC Mtb Asd; [10],0.433 ± 0.067
same,growth,E. coli TESEC Mtb DapB; [11],0.189 ± 0.009
same,growth,E. coli TESEC Mtb DapB; [12],0.226 ± 0.025
same,growth,E. coli TESEC Mtb Alr [3]; [13],0.404 ± 0.016
same,growth,E. coli TESEC Mtb Alr [3]; [14],0.345 ± 0.015
O=c1[nH]c2ccccc2n1C1CCN(CCCC(c2ccc(F)cc2)c2ccc(F)cc2)CC1 [Pimozide],growth,[1],0.164 ± 0.013
same,growth,E. coli TESEC Mtb Alr [2]; [4],0.243 ± 0.0073
same,growth,E. coli TESEC Mtb Alr [2]; [5],0.2629 ± 0.0026
same,growth,E. coli TESEC Mtb Alr [2]; [6],0.226 ± 0.045
same,growth,E. coli TESEC Mtb Alr [2]; [7],0.106 ± 0.0046
same,growth,E. coli TESEC Mtb Alr [2]; [8],0.142 ± 0.004
same,growth,E. coli TESEC Mtb Asd; [9],0.209 ± 0.024
same,growth,E. coli TESEC Mtb Asd; [10],0.396 ± 0.015
same,growth,E. coli TESEC Mtb DapB; [11],0.186 ± 0.015
same,growth,E. coli TESEC Mtb DapB; [12],0.227 ± 0.035
same,growth,E. coli TESEC Mtb Alr [3]; [13],0.417 ± 0.0074
same,growth,E. coli TESEC Mtb Alr [3]; [14],0.307 ± 0.034
CN(C)[C@@H]1C(=O)C(C(N)=O)=C(O)[C@@]2(O)C(=O)C3=C(O)c4c(O)ccc(Cl)c4[C@@](C)(O)[C@H]3C[C@@H]12 [Chlortetracycline hydrochloride],growth,[1],0.03933 ± 0.00031
same,growth,E. coli TESEC Mtb Alr [2]; [4],0.0417 ± 0.0029
same,growth,E. coli TESEC Mtb Alr [2]; [5],0.04 ± 0.00072
same,growth,E. coli TESEC Mtb Alr [2]; [6],0.0444 ± 0.0038
same,growth,E. coli TESEC Mtb Alr [2]; [7],0.0402 ± 0.0018
same,growth,E. coli TESEC Mtb Alr [2]; [8],0.0405 ± 0.0011
same,growth,E. coli TESEC Mtb Asd; [9],0.0499 ± 0.0023
same,growth,E. coli TESEC Mtb Asd; [10],0.0479 ± 0.00061
same,growth,E. coli TESEC Mtb DapB; [11],0.0465 ± 0.0014
same,growth,E. coli TESEC Mtb DapB; [12],0.0507 ± 0.0031
same,growth,E. coli TESEC Mtb Alr [3]; [13],0.0524 ± 0.00066
same,growth,E. coli TESEC Mtb Alr [3]; [14],0.0506 ± 0.00035
CC(=O)O[C@H]1C[C@H](O[C@H]2[C@@H](O)C[C@H](O[C@H]3[C@@H](O)C[C@H](O[C@H]4CC[C@@]5(C)[C@H](CC[C@@H]6[C@@H]5C[C@@H](O)[C@]5(C)[C@@H](C7=CC(=O)OC7)CC[C@]65O)C4)O[C@@H]3C)O[C@@H]2C)O[C@H](C)[C@H]1O[C@@H]1O[C@H](CO)[C@@H](O)[C@H](O)[C@H]1O [Lanatoside C],growth,[1],0.198 ± 0.0032
same,growth,E. coli TESEC Mtb Alr [2]; [4],0.261 ± 0.024
same,growth,E. coli TESEC Mtb Alr [2]; [5],0.26 ± 0.0028
same,growth,E. coli TESEC Mtb Alr [2]; [6],0.295 ± 0.031
same,growth,E. coli TESEC Mtb Alr [2]; [7],0.19 ± 0.0089
same,growth,E. coli TESEC Mtb Alr [2]; [8],0.243 ± 0.024
same,growth,E. coli TESEC Mtb Asd; [9],0.339 ± 0.04
same,growth,E. coli TESEC Mtb Asd; [10],0.417 ± 0.057
same,growth,E. coli TESEC Mtb DapB; [11],0.184 ± 0.021
same,growth,E. coli TESEC Mtb DapB; [12],0.233 ± 0.03
same,growth,E. coli TESEC Mtb Alr [3]; [13],0.4014 ± 0.0037
same,growth,E. coli TESEC Mtb Alr [3]; [14],0.354 ± 0.0094
CN(C)[C@@H]1C(=O)C(C(N)=O)=C(O)[C@@]2(O)C(=O)C3=C(O)c4c(O)cccc4[C@@](C)(O)[C@H]3C[C@@H]12 [Tetracycline hydrochloride],growth,[1],0.0422 ± 0.00046
same,growth,E. coli TESEC Mtb Alr [2]; [4],0.0426 ± 0.0035
same,growth,E. coli TESEC Mtb Alr [2]; [5],0.04053 ± 0.00032
same,growth,E. coli TESEC Mtb Alr [2]; [6],0.0418 ± 0.0011
same,growth,E. coli TESEC Mtb Alr [2]; [7],0.04083 ± 0.00025
same,growth,E. coli TESEC Mtb Alr [2]; [8],0.0422 ± 0.00068
same,growth,E. coli TESEC Mtb Asd; [9],0.0539 ± 0.0012
same,growth,E. coli TESEC Mtb Asd; [10],0.0592 ± 0.0072
same,growth,E. coli TESEC Mtb DapB; [11],0.0495 ± 0.0014
same,growth,E. coli TESEC Mtb DapB; [12],0.0516 ± 0.0028
same,growth,E. coli TESEC Mtb Alr [3]; [13],0.0567 ± 0.0019
same,growth,E. coli TESEC Mtb Alr [3]; [14],0.0604 ± 0.0025
